A selection: hits, their analogues and other compounds. The true share with any hit is near 19%.
Shiga toxin inh: A qHTS for Small Molecule Inhibitors of Shiga Toxin | Vero cells, Shiga toxin protein synthesis inhibition reporter | inhibition, % at 38.7 µM | 290,000 compounds, 9.2% hits | AID 2315, 2010; in the data active means inhibition mostly above about 28%, no sharp cut-off; inactive means mostly below about 43%; further: 0% is about no effect
Pf growth 96h: Primary qHTS for delayed death inhibitors of the malarial parasite plastid, 96 hour incubation; P. falciparum luciferase reporter growth, 96 h; Potency, µM (titrated, usually from 28.7 µM), for inactives: top-dose activity change, negative = inhibition, hits mostly inhibitors; 320,000 compounds, 6.9% hits; AID 504834, 2011; further: potency means the concentration at half of the fitted maximal effect; on the % scale 0 is the no-effect control and ±100 the full control effect
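Cell-based qHTS: luciferase-tagged P. falciparum in erythrocytes (2% hematocrit, 0.05% parasitemia final) incubated with compounds for 96 hours, 37 C, 5% CO2; luciferase detection reagent then added and luminescence measured.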
SARS PLP yeast: qHTS of Yeast-based Assay for SARS-CoV PLP; 330,000 compounds, 0.19% hits; S. cerevisiae expressing SARS-CoV PLpro, growth rescue; Potency, µM (highest dose often 32.9 µM), without a hit: at the top dose activity, positive = growth rescue, hits mostly activators; calls by dose curve; further: potency means the concentration at half of the fitted maximal effect; 0% is about no effect; nearly all actives have a fitted effect of over 55% in size
Pf growth 48h: Primary qHTS for delayed death inhibitors of the malarial parasite plastid, 48 hour incubation | P. falciparum luciferase growth in erythrocytes, 48 h | Potency, µM (highest dose often 28.7 µM), inactives show at the top dose activity change, negative = inhibition, usual class: inhibitors | 310,000 compounds, 5.9% hits | AID 504832, 2011; further: potency means the concentration at half of the fitted maximal effect; on the % scale 0 is the no-effect control and ±100 the full control effect
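In quantitative HTS format, infected erythrocytes bearing luciferase-reporter parasites were treated for a single generation at 37 C. Luminescence after adding detection reagent served as the growth measure.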
AMA1-RON2 inh: qHTS for Inhibitors of AMA1-RON; Towards Development of Antimalarial Drug Lead: Primary Screen. Plasmodium falciparum AMA1 (3D7) - RON2 peptide interaction. AlphaScreen AMA1-biotinylated RON2 peptide binding. Potency, µM (titrated, usually from 58.2 µM), for the others: top-dose activity change, negative = inhibition, hits mostly inhibitors. 360,000 compounds, 0.2% hits. AID 720542, 2013;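 further: potency means the concentration at half of the fitted maximal effect; 0% = vehicle wells and -100% = peptide control; nearly all actives have a fitted effect of over 45% in size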
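AMA1 (3D7) with his tag at 25 nM final met compounds first, then biotinylated RON2 peptide at 25 nM; detection used donor plus acceptor beads, 10 µg/mL apiece, read by AlphaScreen after 30 min at room temperature.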
Cycloheximide cs: Cycloheximide Counterscreen for Small Molecule Inhibitors of Shiga Toxin. cell reporter, cycloheximide protein synthesis inhibition counterscreen. max response, %. 300,000 compounds, 12% hits. AID 2314, 2010; in the data active means max response mostly above about 13%, no sharp cut-off; inactive means mostly below about 14%; further: read at 38.3 µM for the half of the compounds with a filed dose; 0% is about no effect
* = called active by the depositor; ? = inconclusive; . = no result given; [ ] = another dose, or the depositor's remark. Unless noted, the call rests on the fitted dose curve; in most records, active means well fitted curve in the direction sought with a large enough effect; inconclusive means small, poorly fitted or top-dose-only effect, or another doubt; inactive means no such curve, though single readings can be large; an effect the other way counts as inactive or inconclusive.

SMILES	Shiga toxin inh	Pf growth 96h	SARS PLP yeast	Pf growth 48h	AMA1-RON2 inh	Cycloheximide cs
CCN(CCCn1c(=S)[nH]c2ccc(N3CCOCC3)cc2c1=O)c1ccccc1	7	223%	-3%	?	65%	-6
CCOc1cc(C(=O)Nc2cccnc2)cc(OCC)c1OCC	23	100%	-4%	?	-1%	0
COc1ccc(C(=O)Oc2ccc[nH]c2=O)cc1	11	13%	2%	?	24%	10
O=C(COc1ccc(S(=O)(=O)N2CCCCC2)cc1)N1CCCCCC1	-8	13µM*	-1%	?	0%	1
CCOC(=O)C1(C)NC(c2ccco2)C2C(=O)N(CC)C(=O)C21 (stereo unspecified)	-3	2.9µM*	3%	-3%	-6%	-1
CN1c2ccccc2Oc2nnc(N3CCN(Cc4ccccc4)CC3)cc21	54*	36%	0%	?	-8%	30*
CC(=O)c1ccc(NC(=O)CCS(=O)(=O)c2ccc3c(c2)n(C)c(=O)c(=O)n3C)cc1	-6	9.3µM*	8%	40%	12%	1
CN(C)C(=O)Oc1ccc2ccccc2c1Cl	29	115%	13%	.	6%	30*
O=C(CNCc1cccc2ccccc12)Nc1ccccc1[N+](=O)[O-]	4	0%	-2%	?	?	17
C#CCn1c(C)cc(C)c(S(=O)(=O)c2ccccc2)c1=O	100*	67%	-1%	30%	-2%	26*
Cn1c(SCc2nc3ccccc3[nH]2)nnc1-c1cnccn1	43	.	-4%	6%	3%	27
CCOC(=O)/C(C#N)=C/Nc1ccccc1NS(=O)(=O)c1cccc(C(C)=O)c1	-5	?	1%	?	75%	-1
CC[C@H](C)[C@H](NC(N)=O)C(=O)Nc1ccccc1F	3	2%	3%	-28%	-2%	10
CCCC(=O)Nc1cc(=O)n(C)c(=O)n1C	13	-15%	1%	.	0%	-2
O=C1NC(=O)C(=C2CCOC2=O)N1	.	.	.	.	2%	.
Cc1ccc(O)c(Cc2cc(C)cc(Cc3cc(C)ccc3O)c2O)c1	.	.	.	.	3%	.
CCCC1=Nc2cc(C(=O)NCCCOC(C)C)ccc2Sc2ccccc21	-5	10%	-1%	12µM*	-11%	-4
CCCCCn1c(C(Cc2ccccc2)NC(=O)COC)nc2ccccc21 (stereo unspecified)	14	?	3%	?	39%	-5
Cc1c(NC(=O)COC(=O)c2ccc(O)cc2)c(=O)n(-c2ccccc2)n1C	.	88%	14%	8%	-11%	.
CN1CCN(Cc2cc(=O)oc3ccc(Cl)cc23)CC1	-12	13µM*	5%	-3%	-13%	-1
COc1ccc(Br)cc1S(=O)(=O)N(CC(=O)N1CCN(C)CC1)c1ccccc1	15	?	3%	-13%	-12%	-3
O=C(Cc1ccc(Cl)cc1)Nc1ccc(N2CCCC2)cc1	6	.	7%	16%	-4%	5
CCOC(=O)C/C(C)=N/NC(=O)CNc1cccc(Cl)c1C	-15	7%	-4%	12%	31%	-3
CCC(=O)Nc1ccc(/C(C)=N/NC(=O)c2c(-c3ccccc3Cl)noc2C)cc1	15	-2%	4%	-19%	7%	2
COc1ccc(OC(=O)N2CCOCC2)cc1	1	-15%	-7%	27%	2%	2
SMILES	Shiga toxin inh	Pf growth 96h	SARS PLP yeast	Pf growth 48h	AMA1-RON2 inh	Cycloheximide cs
COc1ccc2nc(NC(=O)CN(C)S(=O)(=O)c3cccs3)sc2c1	58*	?	-6%	-22%	-4%	23*
O=C(CSc1ncnc2scc(-c3ccc(F)cc3)c12)c1ccc2c(c1)OCCO2	15	25%	-7%	-21%	-4%[2.32 µM]	16*
O=C(NCc1ccccc1)c1cccc(COc2ccccc2Cl)c1	120*	170%	-11%	84%	-10%	61*
COC(=O)C1=C(C)NC(C)=C(C(=O)OC(C)(C)CN(C)CCC(c2ccccc2)c2ccccc2)C1c1cccc([N+](=O)[O-])c1 (stereo unspecified)	.	3µM*	.	1.5µM*	.	.
CCCCC[C@@H]1C=C(C(=O)O)[C@H](c2cccc(C)c2)N1S(=O)(=O)c1ccc(C)cc1	.	.	-2%	.	8%	.
CCCCCCC1CC(=CN(C)C)C(=O)O1 (stereo unspecified)	.	.	.	.	-3%	.
COc1ccc2c(CC(=O)N3CCc4ccccc43)coc2c1	66*	.	-6%	154%	-13%	42*
COCCNC(=O)c1cn(C)c(=O)c2cc(OC)c(OC)cc12	4	8.3µM*	11%	13%	12%	-3
CC(C)(C)C(=O)/C=c1\[nH]c(=O)/c(=C\c2ccc(F)cc2)s1	18	.	-25%	?	9%	11*
COCC(=O)NNC(=O)c1ccccc1OC	20	-19%	0%	-2%	-1%	11
C/C(=N\NC(=O)CCc1c[nH]c2ccccc12)c1cccc([N+](=O)[O-])c1	-1	23%	17%	30%	?	-2
O=c1c2ccc([N+](=O)[O-])c3cccc(c32)c2nc3ccccc3n12	13	17%	-1%	2%	.	-1
Cc1cccc(N2CCN(C(=O)C3CCC(CNS(=O)(=O)c4cccs4)CC3)CC2)c1C (stereo unspecified)	-9	-3%	-1%	5.2µM*	4%	-2
O=C(N1CCOCC1)N1CCN(C(c2ccccc2)c2ccccc2)CC1	-9	?	2%	-20%	-11%	-4
O=C(N/N=C/c1cccc([N+](=O)[O-])c1)c1cc(-c2ccccc2)nc2ccccc12	-9	?	-5%	0%	0%	1
O=C(c1cc(-c2ccc(Cl)cc2)on1)N1CCOCC1	111*	2%	1%	153%	1%	29*
CCc1nnc(NS(=O)(=O)c2ccc(N/C=C\C(=O)c3ccc4ccccc4c3)cc2)s1	3	?	-9%	-7%	-8%	24*
